Measured values as given in PubChem BioAssay (EPA / NIEHS).
Where “and” joins values, the source holds several entries; their conditions need not be identical. Equal entries are not always repeated. Inconclusive results are not listed. More than one record can exist for a structure, and the calls need not agree. Calls of active or inactive are those of the source. How the source made its calls: active means hit-call score of the fitted dose curve at least 0.9, where 1 is the maximum; inconclusive means response in the unintended direction; inactive means score below 0.9.

Columns and labels:
[1] = target: guinea pig Sigma Receptor, Non-selective Binding, SIGMAR1 (gene 100135589) (UniProt Q60492); assay: NVS_OR_gSIGMA_NonSelective: NovaScreen (NVS) Nuclear Receptor Binding Assay for guinea pig Sigma Receptor, Non-selective Binding (AID 2283367)
Chain of guinea pig Sigma Receptor, Non-selective Binding, SIGMAR1 (gene 100135589) (Q60492 whole entry, looked up): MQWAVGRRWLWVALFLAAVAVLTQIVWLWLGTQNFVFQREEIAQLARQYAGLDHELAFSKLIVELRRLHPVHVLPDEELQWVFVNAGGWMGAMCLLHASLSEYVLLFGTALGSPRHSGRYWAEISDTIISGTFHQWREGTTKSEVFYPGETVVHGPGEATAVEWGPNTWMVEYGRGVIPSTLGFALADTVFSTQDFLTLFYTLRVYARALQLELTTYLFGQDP
How it was run: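 Guinea pig brain membranes, cell-free radioligand binding; read 1 h after dosing by filter-based scintillation counting. Loss of signal vs DMSO baseline taken as displacement. Primary screen single concentration 25 uM in duplicate; actives retested in concentration series.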

[2] = target: Norway rat Vesicular Monoamine Transporter (VMAT2), neurotransmitter transporter, Slc18a2 (gene 25549) (UniProt Q01827); assay: NVS_TR_rVMAT2: NovaScreen (NVS) Transporter Assay for Norway rat Vesicular Monoamine Transporter (VMAT2), neurotransmitter transporter (AID 2283376);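 further: actives lower the bound radioligand signal below the DMSO level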
How it was run: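 Rat forebrain tissue preparation used in a cell-free radioligand binding format; displacement read by filter-based scintillation counting 1 hour after dosing. Primary screen in duplicate at 25 uM, actives then run in concentration series; loss of signal versus DMSO baseline.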

[3] = target: Estrogen receptor beta (Homo sapiens) (UniProt Q92731); assay: OT_ER_ERbERb_1440: Odyssey Thera (OT) 24-hour HEK293T Protein-Complementation Assay for Estrogen Receptor-beta/-beta Homodimer (AID 2283380);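 further: fluorescence gain from ER beta LBD homodimer complementation read by laser scanning cytometry; scored as signal increase over DMSO baseline for both agonists and antagonists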
Chain of Estrogen receptor beta (Homo sapiens) (Q92731 whole entry, looked up, the tested form may be a part): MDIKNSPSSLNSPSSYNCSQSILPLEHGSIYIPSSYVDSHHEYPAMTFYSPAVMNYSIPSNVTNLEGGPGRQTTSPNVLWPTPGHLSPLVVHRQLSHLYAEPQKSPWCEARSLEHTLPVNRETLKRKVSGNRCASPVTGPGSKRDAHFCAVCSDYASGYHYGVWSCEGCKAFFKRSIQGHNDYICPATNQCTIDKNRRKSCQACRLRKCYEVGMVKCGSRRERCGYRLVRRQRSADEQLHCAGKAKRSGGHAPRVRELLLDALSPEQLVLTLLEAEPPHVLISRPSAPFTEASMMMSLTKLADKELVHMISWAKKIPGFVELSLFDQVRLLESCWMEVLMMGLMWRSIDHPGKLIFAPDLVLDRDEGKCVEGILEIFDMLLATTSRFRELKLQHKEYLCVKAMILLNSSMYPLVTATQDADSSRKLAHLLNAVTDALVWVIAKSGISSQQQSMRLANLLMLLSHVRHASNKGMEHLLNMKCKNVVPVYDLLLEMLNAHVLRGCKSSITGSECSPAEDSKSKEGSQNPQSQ
How it was run: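 HEK293T cells stably expressing human ER-beta LBD (aa 310-547) PCA homodimer pair, dosed 24 h; formaldehyde-fixed, Draq5-stained. Readout: increase in nuclear (agonist) or nuclear plus cytoplasmic (antagonist) fluorescence intensity versus DMSO, gain-of-signal fitting.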

[4] = target: Retinoic acid receptor RXR-alpha (Homo sapiens) (UniProt P19793); assay: OT_NURR1_NURR1RXRa_0480: Odyssey Thera (OT) 8-hour HEK293T Protein Complementation Assay for Nurr1/retinoid X receptor (RXR) (AID 2283385)
How it was run: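 HEK293T cells expressing Nurr1 and RXRα fused to reporter fragments were dosed with compound for 8 hours. Complex formation was read as fluorescence intensity and analysed as gain of signal against DMSO as baseline.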

[5] = test system: guinea pig Dopamine Transporter (DAT), gene 100714898; assay: NVS_TR_gDAT: NovaScreen (NVS) Transporter Assay for guinea pig Dopamine Transporter (DAT) (AID 2283369);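 further: active compounds lower bound radioligand signal relative to DMSO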
How it was run: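 Guinea pig striatal membranes, cell-free radioligand binding with filter-based scintillation counting, read 2 h after dosing. Loss of signal versus DMSO baseline; single-concentration primary (25 uM) then concentration-response up to 50 uM.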

[6] = target: Peroxisome proliferator-activated receptor gamma (Homo sapiens) (UniProt P37231); assay: NVS_NR_hPPARg: NovaScreen (NVS) Nuclear Receptor Binding Assay for human Peroxisome Proliferator-activated Receptor gamma (PPARg) (AID 2283370)
How it was run: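 Cell-free fluorescence polarization binding to human PPARg protein, read 2 h after dosing. Primary screen in duplicate at 25 uM, actives followed in concentration series; loss of signal relative to DMSO scored.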

[7] = target: human Dopamine Transporter (DAT), SLC6A3 (gene 6531) (UniProt Q01959); assay: NVS_TR_hDAT: NovaScreen (NVS) Transporter Assay for human Dopamine Transporter (DAT) (AID 2283374);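 further: activity means loss of bound radioligand signal relative to DMSO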
Chain of human Dopamine Transporter (DAT), SLC6A3 (gene 6531) (Q01959 whole entry, looked up): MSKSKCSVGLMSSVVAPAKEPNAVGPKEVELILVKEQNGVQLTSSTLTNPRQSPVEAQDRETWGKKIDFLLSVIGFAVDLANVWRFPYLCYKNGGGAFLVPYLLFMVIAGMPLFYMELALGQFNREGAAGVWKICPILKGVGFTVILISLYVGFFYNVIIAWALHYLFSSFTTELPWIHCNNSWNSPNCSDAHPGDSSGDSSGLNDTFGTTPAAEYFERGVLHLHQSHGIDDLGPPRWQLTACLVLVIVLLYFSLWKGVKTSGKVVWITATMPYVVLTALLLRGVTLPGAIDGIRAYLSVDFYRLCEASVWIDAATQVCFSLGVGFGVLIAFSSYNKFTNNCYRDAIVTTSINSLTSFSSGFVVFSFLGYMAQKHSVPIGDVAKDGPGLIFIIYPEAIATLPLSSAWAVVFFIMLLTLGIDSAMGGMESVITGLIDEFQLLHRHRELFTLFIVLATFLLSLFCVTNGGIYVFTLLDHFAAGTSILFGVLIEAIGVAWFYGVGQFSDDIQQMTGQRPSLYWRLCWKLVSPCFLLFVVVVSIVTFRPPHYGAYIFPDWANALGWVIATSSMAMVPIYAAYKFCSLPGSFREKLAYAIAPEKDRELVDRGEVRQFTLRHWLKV
How it was run: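 Cell-free radioligand binding to extracted human DAT protein, read 1 h after dosing by filter-based scintillation counting. Loss of specific binding scored against DMSO baseline; primary screen in duplicate at 25 uM, actives then run in concentration series.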

[8] = target: Nuclear receptor subfamily 1 group I member 2 (Homo sapiens) (UniProt O75469); assay: NVS_NR_hPXR: NovaScreen (NVS) Nuclear Receptor Binding Assay for human Pregnane X Receptor (PXR) (AID 2283365);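 further: a drop in FRET signal versus DMSO baseline means the compound binds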
Chain of Nuclear receptor subfamily 1 group I member 2 (Homo sapiens) (O75469 whole entry, looked up): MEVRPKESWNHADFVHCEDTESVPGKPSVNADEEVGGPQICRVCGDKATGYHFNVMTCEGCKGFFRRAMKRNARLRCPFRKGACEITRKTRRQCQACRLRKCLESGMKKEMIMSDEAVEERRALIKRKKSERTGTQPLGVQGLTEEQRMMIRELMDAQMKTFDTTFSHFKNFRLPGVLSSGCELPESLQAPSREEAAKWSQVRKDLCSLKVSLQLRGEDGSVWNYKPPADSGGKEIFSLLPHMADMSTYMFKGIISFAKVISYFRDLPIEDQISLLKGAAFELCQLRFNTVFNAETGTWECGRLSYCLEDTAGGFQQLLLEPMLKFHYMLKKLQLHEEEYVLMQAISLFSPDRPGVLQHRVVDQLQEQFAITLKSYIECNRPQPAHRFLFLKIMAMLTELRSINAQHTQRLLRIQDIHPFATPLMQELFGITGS
How it was run: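 Cell-free TR-FRET binding assay with extracted human PXR protein, read 2 h after dosing. Primary screen run in duplicate at 25 uM, actives followed in concentration series; loss of signal fitted against DMSO baseline.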

[9] = target: Glucocorticoid receptor (Homo sapiens) (UniProt P04150); assay: NVS_NR_hGR: NovaScreen (NVS) Nuclear Receptor Binding Assay for human Glucocorticoid Receptor (GR) (AID 2283363);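 further: activity is loss of specific radioligand binding signal relative to DMSO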
How it was run: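 Cell-free radioligand binding with extracted receptor protein, read by filter-based scintillation counting 16 hours after dosing. Loss of specific signal versus DMSO baseline was scored. Primary screen ran in duplicate at 25 uM; actives were followed up in concentration series.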

[10] = target: human Adenosine Transporter (Adot), SLC29A1 (gene 2030) (UniProt Q99808); assay: NVS_TR_hAdoT: NovaScreen (NVS) Transporter Assay for human Adenosine Transporter (Adot) (AID 2283368)
Chain of human Adenosine Transporter (Adot), SLC29A1 (gene 2030) (Q99808 whole entry, looked up): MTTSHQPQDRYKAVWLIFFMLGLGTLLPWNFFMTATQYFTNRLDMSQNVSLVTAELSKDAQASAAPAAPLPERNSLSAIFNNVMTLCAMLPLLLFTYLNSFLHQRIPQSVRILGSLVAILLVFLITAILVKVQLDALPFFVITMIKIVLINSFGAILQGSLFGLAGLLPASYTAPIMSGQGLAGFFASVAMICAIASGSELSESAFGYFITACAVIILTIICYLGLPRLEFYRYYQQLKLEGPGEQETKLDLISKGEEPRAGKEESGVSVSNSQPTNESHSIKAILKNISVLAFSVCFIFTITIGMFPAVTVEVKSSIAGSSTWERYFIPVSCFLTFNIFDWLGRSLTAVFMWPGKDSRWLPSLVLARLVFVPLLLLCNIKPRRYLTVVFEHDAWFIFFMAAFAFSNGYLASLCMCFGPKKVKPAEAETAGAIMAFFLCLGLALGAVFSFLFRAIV
How it was run: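 U937-derived membranes, cell-free radioligand binding, filter scintillation 1 h after dosing. 25 uM duplicate screen; hits (e.g. 30% inhibition) run in concentration-response up to 50 uM; loss of signal versus DMSO.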

[11] = target: rat Serotonin Transporter (SERT), Slc6a4 (gene 25553) (UniProt P31652); assay: NVS_TR_rSERT: NovaScreen (NVS) Transporter Assay for rat Serotonin Transporter (SERT) (AID 2283375)
How it was run: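 Rat forebrain membranes; radioligand displacement at SERT read by filter-based scintillation counting, 1 h after dosing. Screened in duplicate at 25 uM, actives then run in concentration series; loss of signal versus DMSO baseline.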

[12] = target: human Norepinephrine Transporter (NET), SLC6A2 (gene 6530) (UniProt P23975); assay: NVS_TR_hNET: NovaScreen (NVS) Transporter Assay for human Norepinephrine Transporter (NET) (AID 2283377);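 further: cell-free membrane protein extracted from CHO cells expressing human NET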
How it was run: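 Radioligand binding to human NET in cell-free CHO-derived protein preparations, read by filter-based scintillation counting 1 hour after dosing. Loss of signal versus DMSO baseline indicated displacement; primary screening in duplicate at 25 uM, actives then titrated.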

[13] = target: Estrogen receptor (Homo sapiens) (UniProt P03372); assay: OT_ERa_GFPERaERE_0120: Odyssey Thera (OT) 2-hour HeLa Transcription Induction Assay for Estrogen Receptor (AID 2283382)
Chain of Estrogen receptor (Homo sapiens) (P03372 whole entry, looked up): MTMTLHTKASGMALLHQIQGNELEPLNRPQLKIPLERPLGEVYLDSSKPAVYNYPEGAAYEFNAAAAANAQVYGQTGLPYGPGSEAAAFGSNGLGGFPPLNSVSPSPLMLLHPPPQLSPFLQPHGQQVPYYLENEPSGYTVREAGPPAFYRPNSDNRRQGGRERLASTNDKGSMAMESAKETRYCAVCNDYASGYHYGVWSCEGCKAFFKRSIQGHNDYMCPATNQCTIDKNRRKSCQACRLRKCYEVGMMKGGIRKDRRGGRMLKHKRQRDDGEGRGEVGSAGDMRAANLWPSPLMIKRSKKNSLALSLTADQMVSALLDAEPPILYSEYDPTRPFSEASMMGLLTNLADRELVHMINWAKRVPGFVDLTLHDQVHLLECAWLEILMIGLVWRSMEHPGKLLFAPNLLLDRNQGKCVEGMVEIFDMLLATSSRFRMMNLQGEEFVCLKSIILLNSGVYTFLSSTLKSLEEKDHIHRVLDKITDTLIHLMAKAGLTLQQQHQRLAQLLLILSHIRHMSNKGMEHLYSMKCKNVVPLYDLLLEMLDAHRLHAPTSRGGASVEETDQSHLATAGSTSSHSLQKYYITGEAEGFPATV
How it was run: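 HeLa cells were dosed with test chemical and read 2 hours later for GFP-ERα/ERE-linked fluorescent protein induction by fluorescence microscopy. Gain-of-signal was fitted relative to DMSO baseline, quantified by high content image analysis.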

[14] = target: human Serotonin Transporter (SERT), SLC6A4 (gene 6532) (UniProt P31645); assay: NVS_TR_hSERT: NovaScreen (NVS) Transporter Assay for human Serotonin Transporter (SERT) (AID 2283372)
Chain of human Serotonin Transporter (SERT), SLC6A4 (gene 6532) (P31645 whole entry, looked up): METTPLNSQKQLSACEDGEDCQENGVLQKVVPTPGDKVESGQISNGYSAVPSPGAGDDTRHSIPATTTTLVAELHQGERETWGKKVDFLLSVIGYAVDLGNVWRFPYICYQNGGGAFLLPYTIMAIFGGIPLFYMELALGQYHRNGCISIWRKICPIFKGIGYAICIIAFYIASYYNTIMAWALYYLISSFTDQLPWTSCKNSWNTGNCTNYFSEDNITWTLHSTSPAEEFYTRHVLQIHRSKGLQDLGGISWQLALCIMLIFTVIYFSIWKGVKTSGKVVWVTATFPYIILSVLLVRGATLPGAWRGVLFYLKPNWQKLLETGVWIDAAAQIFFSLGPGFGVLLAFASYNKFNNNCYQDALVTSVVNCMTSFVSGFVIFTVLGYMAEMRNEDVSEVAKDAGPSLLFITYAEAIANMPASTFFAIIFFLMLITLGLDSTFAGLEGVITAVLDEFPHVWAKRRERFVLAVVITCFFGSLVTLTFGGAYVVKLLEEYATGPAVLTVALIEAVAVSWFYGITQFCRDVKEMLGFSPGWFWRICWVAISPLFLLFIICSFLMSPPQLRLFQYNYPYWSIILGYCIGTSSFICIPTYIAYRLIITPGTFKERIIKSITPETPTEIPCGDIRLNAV
How it was run: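 Radioligand binding to native SERT in human platelet membranes, read by filter-based scintillation counting 1 h after dosing. Primary screen in duplicate at 25 uM; actives followed up in concentration series; loss of signal versus DMSO baseline.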

[15] = test system: rat Norepinephrine Transporter (NET), gene 83511; assay: NVS_TR_rNET: NovaScreen (NVS) Transporter Assay for rat Norepinephrine Transporter (NET) (AID 2283373)
How it was run: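 Rat forebrain membranes; radioligand binding measured by filter-based scintillation counting 1 hour after dosing. Loss of specific binding versus DMSO baseline scored; primary screen in duplicate at 25 uM, actives followed up in concentration series.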

[16] = target: mouse Estrogen Receptor alpha (Era), Esr1 (gene 13982) (UniProt P19785); assay: NVS_NR_mERa: NovaScreen (NVS) Nuclear Receptor Binding Assay for mouse Estrogen Receptor alpha (Era) (AID 2283378);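 further: hit means loss of bound radioligand signal relative to DMSO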
Chain of mouse Estrogen Receptor alpha (Era), Esr1 (gene 13982) (P19785 whole entry, looked up): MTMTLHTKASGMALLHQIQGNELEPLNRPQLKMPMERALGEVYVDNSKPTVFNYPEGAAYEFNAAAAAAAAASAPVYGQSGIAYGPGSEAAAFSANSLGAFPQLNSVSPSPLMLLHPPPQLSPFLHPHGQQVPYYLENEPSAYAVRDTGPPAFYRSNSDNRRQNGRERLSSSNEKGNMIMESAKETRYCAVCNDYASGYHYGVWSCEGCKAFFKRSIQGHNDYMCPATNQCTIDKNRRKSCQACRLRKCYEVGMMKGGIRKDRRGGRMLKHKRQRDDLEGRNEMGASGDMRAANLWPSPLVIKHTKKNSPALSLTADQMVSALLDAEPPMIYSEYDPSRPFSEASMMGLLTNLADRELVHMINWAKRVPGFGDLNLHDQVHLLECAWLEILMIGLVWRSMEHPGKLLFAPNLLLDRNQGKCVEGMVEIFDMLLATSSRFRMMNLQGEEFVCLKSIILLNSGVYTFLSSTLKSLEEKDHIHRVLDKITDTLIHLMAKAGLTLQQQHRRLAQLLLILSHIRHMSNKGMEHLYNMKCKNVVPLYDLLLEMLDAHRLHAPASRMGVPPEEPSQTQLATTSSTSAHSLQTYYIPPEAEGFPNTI
How it was run: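 Cell-free radioligand competitive displacement binding, read by filter-based scintillation counting 18 h after dosing. Primary screen run in duplicate at 25 uM, actives retested in concentration series; loss of signal versus DMSO.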

[17] = target: Bile acid receptor (Homo sapiens) (UniProt Q96RI1); assay: OT_FXR_FXRSRC1_0480: Odyssey Thera (OT) 8-hour HEK293T Protein-Complementation Assay for Farnesoid X receptor/SRC-1 Co-activator (AID 2283383)
How it was run: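 HEK293T cells expressing FXR and SRC-1 fused to reporter fragments were dosed with compound for 8 h; fluorescence from the reconstituted reporter marked co-activator recruitment. Gain of signal was fitted against the DMSO baseline.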

[18] = target: Bile acid receptor (Homo sapiens) (UniProt Q96RI1); assay: OT_FXR_FXRSRC1_1440: Odyssey Thera (OT) 24-hour HEK293T Protein-Complementation Assay for Farnesoid X receptor/SRC-1 Co-activator (AID 2283384)
How it was run: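 HEK293T cells were dosed with compound and read 24 h later by fluorescence intensity from protein-fragment complementation reporting FXR/SRC-1 co-activator interaction. Gain of signal was fitted relative to DMSO negative control as baseline.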

[19] = target: Agonist Androgen Response Element (ARE), AR (gene 367) (UniProt P10275); assay: OT_AR_ARELUC_AG_1440: Odyssey Thera (OT) 24-hour CHO-K1 Luciferase Assay for Agonist Androgen Response Element (ARE) (AID 2283379)
Chain of Agonist Androgen Response Element (ARE), AR (gene 367) (P10275 whole entry, looked up): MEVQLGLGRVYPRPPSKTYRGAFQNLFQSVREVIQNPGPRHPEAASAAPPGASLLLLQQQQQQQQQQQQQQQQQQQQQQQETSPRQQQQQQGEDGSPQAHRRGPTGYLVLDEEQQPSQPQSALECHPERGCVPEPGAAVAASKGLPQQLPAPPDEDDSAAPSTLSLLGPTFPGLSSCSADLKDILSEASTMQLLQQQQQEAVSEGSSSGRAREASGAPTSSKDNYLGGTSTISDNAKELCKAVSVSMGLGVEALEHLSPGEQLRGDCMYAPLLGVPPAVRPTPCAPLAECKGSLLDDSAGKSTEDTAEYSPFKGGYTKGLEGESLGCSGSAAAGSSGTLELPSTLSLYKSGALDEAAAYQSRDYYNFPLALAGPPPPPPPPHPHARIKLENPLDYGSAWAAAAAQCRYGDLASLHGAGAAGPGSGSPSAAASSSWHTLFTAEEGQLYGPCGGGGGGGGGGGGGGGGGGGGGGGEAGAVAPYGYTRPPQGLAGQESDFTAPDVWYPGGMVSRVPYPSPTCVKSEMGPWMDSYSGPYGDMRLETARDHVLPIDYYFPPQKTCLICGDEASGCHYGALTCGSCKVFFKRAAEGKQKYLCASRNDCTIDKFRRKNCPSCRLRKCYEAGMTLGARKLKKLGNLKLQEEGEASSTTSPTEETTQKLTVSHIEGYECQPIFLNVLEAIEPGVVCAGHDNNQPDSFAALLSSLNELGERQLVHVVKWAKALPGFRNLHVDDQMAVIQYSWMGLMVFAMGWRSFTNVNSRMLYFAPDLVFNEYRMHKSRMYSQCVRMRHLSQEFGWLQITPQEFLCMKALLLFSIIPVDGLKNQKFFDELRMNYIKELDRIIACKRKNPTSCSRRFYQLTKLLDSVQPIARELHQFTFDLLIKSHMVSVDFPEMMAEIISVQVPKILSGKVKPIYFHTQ
How it was run: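 Seed CHO-K1 cells; dose compounds for 24 h; add D-luciferin plus ATP in PBS; read luminescence. Signal increase relative to vehicle defines agonist activity, with at least 3 replicate wells per sample.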

Measured: AC50

C=CCc1ccc2c(c1)OCO2
inactive: [2] | [3] | [4]
active: [1] 11.6 µM

Nc1ccc(Oc2ccc(N)cc2)cc1
inactive: [6] | [3] | [4]
active: [5] 2.99 µM | [7] 3.25 µM

CCCCC(CC)COC(=O)c1ccc(C(=O)OCC(CC)CCCC)c(C(=O)OCC(CC)CCCC)c1 (stereo not drawn)
inactive: [8] | [4]

CCCCOC(=O)c1ccccc1C(=O)OCc1ccccc1
inactive: [1] | [6] | [2] | [4]
active: [3] 12.9 µM

[Cl-].[Cl-].[Hg+2]
active: [9] 8.46 µM | [10] 5.1 µM | [5] 44.2 µM | [7] 25 µM | [11] 25 µM | [12] 0.372 µM | [13] 21.5 µM
inactive: [3]

CCC[CH2][Sn]([Cl])([CH2]CCC)[CH2]CCC
inactive: [16] | [13] | [17] | [4]
active: [9] 0.726 µM | [10] 34.6 µM | [5] 11.1 µM | [14] 11.2 µM | [15] 14.4 µM | [7] 3.59 µM | [11] 8.54 µM | [12] 0.361 µM | [18] 82 µM

N#CC(Br)(Br)C(N)=O
inactive: [1] | [4]

CN(C)c1ccc(C(=O)c2ccc(N(C)C)cc2)cc1
inactive: [8] | [3] | [4]
active: [6] 25 µM | [17] 49 µM | [18] 0.699 µM | [4] 60.1 µM

CN(C)[C@@H]1C(=O)C(C(N)=O)=C(O)[C@@]2(O)C(=O)C3=C(O)c4c(O)cccc4[C@@](C)(O)[C@H]3C[C@@H]12
active: [9] 15.9 µM
inactive: [12] | [3] | [17] | [18] | [4]

Nc1ccc(N=Nc2ccccc2)cc1
active: [5] 15 µM | [7] 2.24 µM | [12] 9.76 µM | [3] 35.6 µM | [18] 12.2 µM
inactive: [6] | [16] | [13] | [17] | [4]

CCCCCCCCn1sccc1=O
active: [9] 7.16 µM | [10] 16.6 µM | [6] 0.693 µM
inactive: [7] | [16] | [3] | [13]

CCOC(=O)[C@]1(c2ccccc2)Oc2ccccc2[C@@H]1N
inactive: [6] | [3] | [17] | [18]
active: [9] 25 µM | [1] 0.0612 µM | [5] 5.45 µM | [14] 2.56 µM | [15] 5.35 µM | [7] 2.98 µM | [11] 1.23 µM | [12] 1.56 µM

C[C@]12C=CC3=C4CCC(=O)C=C4CC[C@H]3[C@@H]1CC[C@@H]2O
active: [10] 35.2 µM | [6] 41.5 µM | [11] 5.68 µM | [2] 13.3 µM | [16] 3.65 µM and 4.59 µM and 7.64 µM | [19] 210 nM and 213 nM and 2.53 nM | [17] 12.7 µM and 14.2 µM and 12.3 µM | [18] 21.3 µM and 21.2 µM and 19.5 µM | [4] 14.3 µM
inactive: [6] | [14] | [16] | [3] | [17] | [18] | [4]

O=C(Oc1ccc(Br)cc1)N1CCN2CCC1CC2
active: [5] 7.13 µM | [14] 1.91 µM | [7] 8.54 µM | [11] 1.01 µM | [12] 12.8 µM
inactive: [6] | [13] | [4]

C[N+](C)(C)CC1CO1 (stereo not drawn)
active: [19] 26.1 µM
inactive: [8] | [3] | [13] | [4]

CCCCCCCCCCCCCN1CC(C)OC(C)C1 (stereo not drawn)
active: [1] 0.0622 µM | [4] 72.5 µM
inactive: [8] | [3] | [13]

Cc1ccc(N)c(N)c1
active: [12] 16.4 µM
inactive: [3] | [4]

CO[C@@H]1[C@H](OC(=O)NC(=O)CCl)CC[C@]2(CO2)[C@H]1[C@@]1(C)O[C@@H]1CC=C(C)C
inactive: [19] | [3] | [13] | [4]

N#CC(Br)Br
inactive: [3] | [13] | [18]

Cc1ccc([N+](=O)[O-])cc1
inactive: [3] | [13]

Nc1cc(Cl)cc(C(=O)O)c1Cl
inactive: [3]

CCCCCCCCOC(=O)c1ccc(C(=O)OCCCCCCCC)c(C(=O)OCCCCCCCC)c1
inactive: [2] | [3] | [17] | [18]

CC(C)COC(=O)c1ccccc1C(=O)OCC(C)C
inactive: [6] | [3] | [18] | [4]
active: [13] 13 µM | [17] 17.7 µM

Nc1ccc(Cc2ccc(N)cc2)cc1
active: [7] 9.3 µM
inactive: [5] | [15] | [17] | [18] | [4]

CNC(=O)Oc1cccc2c1OC(C)(C)C2
inactive: [19] | [3] | [13] | [4]
